# High-throughput results from PubChem BioAssay.
# Shown are actives, neighbours in structure and some others; about 4.7% of the full set was active somewhere.
# PfHsp90 set2: growth inhibition of PfHsp90-expressing yeast, primary screen, antimalarial PfHsp90 inhibitor project, S. cerevisiae, BacTiter-Glo luminescence, single point, set 2. 0.32% of 310,000 active. inhibition, % at 9.4 µM. BacTiter-Glo ATP, 48 h; yeast lacking PDR1 and PDR3 efflux regulators;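 active means every replicate shows inhibition above about 80%, whatever the replicate mean, limit read from the data; inconclusive means mean inhibition reaches the set limit but some replicate falls short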
# TIM10 inh: growth inhibitors of isogenic TIM10 control yeast, primary screen, counter-screen for tim10-1 yeast inhibitor project, luminescence, uHTS | S. cerevisiae TIM10 strain growth, BacTiter-Glo luminescence, 24 h | 1.4% of 330,000 active | inhibition, % at 10 µM;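 active means inhibition of 40% or more at the single tested concentration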;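 further: wild-type TIM10 isogenic control strain grown at permissive 25 °C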
# SKKanGAS inh: S. pyogenes SKKanGAS growth inhibitors in kanamycin, primary screen, streptokinase expression inhibitor project, SKKanGAS strain, BacTiter-Glo luminescence. 6 h. inhibition, % at 7.5 µM. 1.3% of 300,000 active;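 active means mean replicate score, as percent of positive control median, at least 50; inconclusive means mean below 50 but one replicate at or above 50; inactive means mean and every replicate below 50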;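 further: strain carries kanamycin resistance gene driven by streptokinase promoter and grows in 40 µg/ml kanamycin; loss of luminescence reflects streptokinase promoter inhibition or plain growth inhibition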
# tim10-1 inh: growth inhibitors of tim10-1 mutant yeast, primary screen, luminescence, uHTS; inhibition, % at 20 µM; S. cerevisiae tim10-1 ts strain growth, BacTiter-Glo, 24 h; AID 463190, 2010; 2.2% of 330,000 active;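 active means inhibition of at least 40%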;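 further: mutant grown at 25 °C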
# tim23-1 inh: growth inhibitors of tim23-1 mutant yeast, primary screen, luminescence, uHTS; S. cerevisiae tim23-1 growth, BacTiter-Glo luminescence, 24 h; inhibition, % at 20 µM; 1.3% of 330,000 active;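 active means growth inhibition of the mutant yeast at or above 50%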;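 further: temperature-sensitive mutant grown at 25 °C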
# EBI2 block: EBI2 receptor antagonists, beta-arrestin recruitment, primary screen, cell-based, luminescence, 7a,25-OHC stimulation, uHTS. G-protein coupled receptor 183 (Homo sapiens), P32249. 7a,25-OHC stimulated. inhibition, % at 5 µM. 0.81% of 360,000 active. AID 651636, 2012; in the data active means inhibition above about 38%;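 further: enzyme fragment complementation signal reports receptor beta-arrestin coupling in cells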
# Target sequence (P32249 whole entry, looked up, the tested form may be a part): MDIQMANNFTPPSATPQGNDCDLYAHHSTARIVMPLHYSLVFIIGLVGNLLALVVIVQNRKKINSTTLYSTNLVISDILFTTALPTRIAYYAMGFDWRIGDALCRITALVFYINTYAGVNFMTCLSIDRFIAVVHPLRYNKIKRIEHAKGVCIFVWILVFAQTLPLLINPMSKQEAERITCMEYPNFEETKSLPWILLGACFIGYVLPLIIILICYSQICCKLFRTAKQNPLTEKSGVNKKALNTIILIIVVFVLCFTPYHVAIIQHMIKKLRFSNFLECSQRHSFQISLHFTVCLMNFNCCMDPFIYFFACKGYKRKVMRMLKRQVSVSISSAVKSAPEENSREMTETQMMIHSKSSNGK
# Hits are given with their value; – = inactive; ? = inconclusive; · = no result given.
SMILES,PfHsp90 set2,TIM10 inh,SKKanGAS inh,tim10-1 inh,tim23-1 inh,EBI2 block
O=C(OCc1cn([C@@H]2C[C@H](c3ccc(Cl)cc3)N(C(=O)C3CCCCC3)C[C@H]2O)nn1)c1ccccc1,·,·,·,·,·,–
COc1cc2cnc(-c3ccccc3)c(C(=O)c3ccc(F)cc3)c2cc1OC,84.6,–,·,–,–,–
FC(F)(F)c1nnc2c(Sc3ccccc3)nc3ccccc3n12,·,–,–,–,–,–
Cc1nc2c(nnn2Cc2ccccc2)c(=O)[nH]1,–,–,–,–,–,–
O=C(O)C1CCN(S(=O)(=O)Cc2ccccc2)CC1,–,–,–,–,–,–
COc1ccccc1/C=C(/C(=O)OCC(=O)Nc1cc(C)ccc1C)c1ccccc1,–,–,55,–,–,–
CC(C)c1ccc2nc3sc(C(=O)N4CCc5ccccc5C4)c(N)c3cc2c1,–,–,54,–,–,–
CC(=NNC(=S)N1CC2CCC(CC2)C1)c1cnccn1,145,·,·,·,·,–
CN(c1cccc(Cl)c1)S(=O)(=O)c1cccc(C(=O)Nc2nc3ccccc3[nH]2)c1,–,–,90,–,–,–
COc1ccc(CCN2C(=O)c3[nH]nc(-c4ccccc4O)c3C2c2cccc(Cl)c2)cc1 (stereo not drawn),–,–,71,–,–,–
Cc1onc(NC(=O)c2ccc(Cl)cc2Cl)c1Br,–,–,–,–,–,–
Cc1sc2nc(C3CC3)nc(SCC(=O)NCc3ccco3)c2c1C,84.0,–,–,–,–,–
COc1ccccc1-c1nnc(Nc2nc3c(OC)cccc3s2)o1,·,–,91,–,–,–
COc1ccc(C(=O)Nc2ccnn2C2CCN(C(=O)c3cnsn3)CC2)cc1,–,–,–,–,–,–
CC(=O)OCC1=C(C(=O)O)N2C(=O)C(NC(=O)c3ccc(COc4cccc(Cl)c4Cl)o3)C2SC1 (stereo not drawn),–,–,71.6,–,–,–
CCCCNC(=O)c1cn(C)c2ccc(S(=O)(=O)N3CC(C)CC(C)C3)cc2c1=O (stereo not drawn),–,–,–,–,–,–
OCc1ccc(O)c2ncccc12,–,–,–,–,–,–
O=C1NN(c2ccccc2)C(=O)/C1=C/c1ccc(Sc2cccc3ccccc23)o1,–,–,50.0,–,–,–
Cc1cccc(C(=O)NNC2=C(C(=O)C(F)(F)F)CCC2)c1O,–,–,104.4,–,–,–
CCn1cc(C(=O)O)c(=O)c2cc(F)c(N/N=C/c3ccccc3[N+](=O)[O-])cc21,–,–,79,–,–,–
Cc1ccc2cccc(NS(=O)(=O)c3ccccc3)c2n1,·,–,55,–,–,·
CCOC(=O)C1=NN(C(=O)c2cccc(Br)c2)C(O)(C(C)(C)C)C1 (stereo not drawn),·,–,90,–,–,·
CCN(C(=O)CSc1nnc(SC(C)C)s1)C1CCS(=O)(=O)C1 (stereo not drawn),–,–,·,–,–,–
CCc1nc(SCC(=O)c2ccc3c(c2)OCCO3)c2ccccc2n1,–,–,–,–,–,–
COc1ccc(CC(=O)NNC(=O)c2ccco2)cc1,–,–,–,–,–,–
SMILES,PfHsp90 set2,TIM10 inh,SKKanGAS inh,tim10-1 inh,tim23-1 inh,EBI2 block
COc1cc(/C=C2\SC(=Nc3ccccc3)N(CCc3c[nH]c4ccccc34)C2=O)ccc1OC(C)C(=O)O (stereo not drawn),–,–,54,–,–,–
COc1cc(/C=C/C(=O)c2c(O)cc(C)oc2=O)cc(OC)c1O,·,–,–,–,–,–
CN(C)c1nc(-c2ccccc2)c2cc(Cl)ccc2n1,–,–,–,–,–,–
Cc1cc(NC(=O)CSc2n[nH]c(=O)[nH]c2=O)ccc1Br,–,–,–,–,–,–
CC(C)n1cnc2c(NCc3ccccc3)nc(NCc3ccccc3)nc21,–,–,89.9,–,–,–
COc1cc(/C=C(\C#N)C(=O)NCC2CCCO2)cc(OC)c1OC (stereo not drawn),–,–,–,–,–,–
O=C(Nc1ccc(-c2csc(Nc3ccccc3)n2)cc1)c1cccc(C(F)(F)F)c1,–,–,65,–,–,–
